Source: ChEMBL document CHEMBL1961873, “Compounds: GSK PKIS; Assays: Nanosyn kinase panel” (2012)
Where “and” joins values, the source holds several entries; their conditions need not be identical. Equal values may be shown once.

Key:
[1] = target: T1, Tyrosine-protein kinase ITK/TSK (Homo sapiens) (UniProt Q08881); details: at 1 µM;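 further: values are mean percent inhibition of ITK from the GSK PKIS screen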
T1 sequence (whole entry): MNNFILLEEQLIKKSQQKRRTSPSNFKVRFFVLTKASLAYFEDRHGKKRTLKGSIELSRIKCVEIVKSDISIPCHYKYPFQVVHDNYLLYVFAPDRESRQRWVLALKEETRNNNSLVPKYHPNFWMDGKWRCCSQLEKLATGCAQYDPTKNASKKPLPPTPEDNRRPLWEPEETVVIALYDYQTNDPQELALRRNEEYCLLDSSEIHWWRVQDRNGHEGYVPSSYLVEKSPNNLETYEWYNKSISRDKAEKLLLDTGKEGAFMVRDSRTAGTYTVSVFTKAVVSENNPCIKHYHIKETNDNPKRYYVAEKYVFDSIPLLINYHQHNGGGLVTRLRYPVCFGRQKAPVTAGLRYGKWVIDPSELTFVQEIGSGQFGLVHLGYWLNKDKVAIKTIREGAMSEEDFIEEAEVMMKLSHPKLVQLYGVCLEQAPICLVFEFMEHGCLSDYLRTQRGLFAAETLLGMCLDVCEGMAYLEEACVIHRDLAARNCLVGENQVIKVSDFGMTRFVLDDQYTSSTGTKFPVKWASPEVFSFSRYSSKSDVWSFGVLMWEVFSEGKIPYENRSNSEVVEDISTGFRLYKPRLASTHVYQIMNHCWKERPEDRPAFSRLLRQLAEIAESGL

[2] = target: Tyrosine-protein kinase JAK1 (Homo sapiens) (UniProt P23458); details: at 0.1 µM
[3] = target: Tyrosine-protein kinase JAK1 (Homo sapiens) (UniProt P23458); details: at 1 µM
[4] = target: Tyrosine-protein kinase JAK2 (Homo sapiens) (UniProt O60674); details: at 0.1 µM
[5] = target: Tyrosine-protein kinase JAK2 (Homo sapiens) (UniProt O60674); details: at 1 µM
[6] = target: T2, Tyrosine-protein kinase JAK3 (Homo sapiens) (UniProt P52333); details: at 0.1 µM
T2 sequence (whole entry): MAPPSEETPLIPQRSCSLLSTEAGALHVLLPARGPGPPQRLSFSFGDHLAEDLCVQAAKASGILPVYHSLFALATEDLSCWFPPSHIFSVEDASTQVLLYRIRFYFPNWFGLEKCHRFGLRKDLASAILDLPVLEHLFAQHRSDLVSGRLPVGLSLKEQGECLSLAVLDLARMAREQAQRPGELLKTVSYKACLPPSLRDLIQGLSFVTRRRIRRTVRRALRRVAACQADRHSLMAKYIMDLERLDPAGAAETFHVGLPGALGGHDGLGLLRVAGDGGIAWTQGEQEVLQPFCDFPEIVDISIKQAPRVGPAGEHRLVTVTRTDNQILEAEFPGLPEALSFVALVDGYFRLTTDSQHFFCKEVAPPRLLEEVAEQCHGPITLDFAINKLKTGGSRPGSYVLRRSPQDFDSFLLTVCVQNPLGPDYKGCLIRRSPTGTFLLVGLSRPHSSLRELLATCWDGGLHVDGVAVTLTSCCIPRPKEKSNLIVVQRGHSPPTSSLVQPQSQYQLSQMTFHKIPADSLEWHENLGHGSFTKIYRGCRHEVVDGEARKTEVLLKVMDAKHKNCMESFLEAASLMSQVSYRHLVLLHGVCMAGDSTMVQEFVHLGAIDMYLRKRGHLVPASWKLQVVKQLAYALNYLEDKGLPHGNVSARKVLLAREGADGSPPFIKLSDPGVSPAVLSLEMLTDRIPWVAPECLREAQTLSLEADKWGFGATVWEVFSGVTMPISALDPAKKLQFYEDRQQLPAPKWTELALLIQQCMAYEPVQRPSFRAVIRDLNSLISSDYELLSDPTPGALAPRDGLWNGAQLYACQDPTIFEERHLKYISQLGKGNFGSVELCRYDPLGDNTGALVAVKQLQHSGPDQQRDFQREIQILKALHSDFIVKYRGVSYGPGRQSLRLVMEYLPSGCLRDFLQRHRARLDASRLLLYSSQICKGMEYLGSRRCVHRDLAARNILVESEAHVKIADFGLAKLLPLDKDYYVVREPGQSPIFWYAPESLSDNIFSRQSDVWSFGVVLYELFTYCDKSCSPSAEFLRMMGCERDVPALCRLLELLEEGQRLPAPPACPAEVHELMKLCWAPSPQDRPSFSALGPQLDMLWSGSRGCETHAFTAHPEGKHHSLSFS

[7] = target: T2, Tyrosine-protein kinase JAK3 (Homo sapiens); details: at 1 µM
[8] = target: Vascular endothelial growth factor receptor 2 (Homo sapiens) (UniProt P35968); details: at 0.1 µM
[9] = target: Vascular endothelial growth factor receptor 2 (Homo sapiens) (UniProt P35968); details: at 1 µM
[10] = target: Mast/stem cell growth factor receptor Kit (Homo sapiens) (UniProt P10721); details: at 0.1 µM
[11] = target: Mast/stem cell growth factor receptor Kit (Homo sapiens) (UniProt P10721); details: at 1 µM
[12] = test system: Mast/stem cell growth factor receptor Kit (Homo sapiens), P10721 [D816V]; details: at 0.1 µM
[13] = test system: Mast/stem cell growth factor receptor Kit (Homo sapiens), P10721 [D816V]; details: at 1 µM
[14] = test system: Mast/stem cell growth factor receptor Kit (Homo sapiens), P10721 [T670I]; details: at 0.1 µM
[15] = test system: Mast/stem cell growth factor receptor Kit (Homo sapiens), P10721 [T670I]; details: at 1 µM
[16] = test system: Mast/stem cell growth factor receptor Kit (Homo sapiens), P10721 [V560G]; details: at 0.1 µM
[17] = test system: Mast/stem cell growth factor receptor Kit (Homo sapiens), P10721 [V560G]; details: at 1 µM
[18] = target: Tyrosine-protein kinase Lck (Homo sapiens) (UniProt P06239); details: at 0.1 µM
[19] = target: Tyrosine-protein kinase Lck (Homo sapiens) (UniProt P06239); details: at 1 µM
[20] = target: Leukocyte tyrosine kinase receptor (Homo sapiens) (UniProt P29376); details: at 0.1 µM
Leukocyte tyrosine kinase receptor (Homo sapiens), sequence (P29376 whole entry): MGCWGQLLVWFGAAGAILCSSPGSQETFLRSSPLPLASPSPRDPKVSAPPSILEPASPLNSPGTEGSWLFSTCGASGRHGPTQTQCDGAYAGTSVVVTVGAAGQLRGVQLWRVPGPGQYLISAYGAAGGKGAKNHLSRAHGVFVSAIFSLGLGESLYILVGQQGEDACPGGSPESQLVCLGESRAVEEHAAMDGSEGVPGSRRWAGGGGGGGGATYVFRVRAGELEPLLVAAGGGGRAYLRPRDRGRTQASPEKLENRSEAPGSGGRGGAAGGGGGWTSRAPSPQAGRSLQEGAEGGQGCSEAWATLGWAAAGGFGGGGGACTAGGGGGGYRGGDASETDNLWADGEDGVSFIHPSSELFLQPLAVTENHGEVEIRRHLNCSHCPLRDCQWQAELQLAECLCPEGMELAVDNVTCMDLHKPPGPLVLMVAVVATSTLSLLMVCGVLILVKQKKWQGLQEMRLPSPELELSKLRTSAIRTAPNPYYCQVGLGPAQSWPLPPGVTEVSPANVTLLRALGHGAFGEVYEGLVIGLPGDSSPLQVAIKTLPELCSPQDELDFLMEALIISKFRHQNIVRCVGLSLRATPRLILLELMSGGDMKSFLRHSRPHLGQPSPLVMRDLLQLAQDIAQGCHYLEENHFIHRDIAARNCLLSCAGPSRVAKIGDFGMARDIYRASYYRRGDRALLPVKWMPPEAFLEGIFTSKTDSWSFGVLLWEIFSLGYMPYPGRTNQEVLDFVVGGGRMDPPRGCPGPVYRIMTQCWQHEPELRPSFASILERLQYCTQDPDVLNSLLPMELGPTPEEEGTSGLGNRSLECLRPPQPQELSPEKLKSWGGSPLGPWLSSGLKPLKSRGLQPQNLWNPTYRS

Mast/stem cell growth factor receptor Kit (Homo sapiens), P10721 [T670I], sequence (P10721 whole entry T670I): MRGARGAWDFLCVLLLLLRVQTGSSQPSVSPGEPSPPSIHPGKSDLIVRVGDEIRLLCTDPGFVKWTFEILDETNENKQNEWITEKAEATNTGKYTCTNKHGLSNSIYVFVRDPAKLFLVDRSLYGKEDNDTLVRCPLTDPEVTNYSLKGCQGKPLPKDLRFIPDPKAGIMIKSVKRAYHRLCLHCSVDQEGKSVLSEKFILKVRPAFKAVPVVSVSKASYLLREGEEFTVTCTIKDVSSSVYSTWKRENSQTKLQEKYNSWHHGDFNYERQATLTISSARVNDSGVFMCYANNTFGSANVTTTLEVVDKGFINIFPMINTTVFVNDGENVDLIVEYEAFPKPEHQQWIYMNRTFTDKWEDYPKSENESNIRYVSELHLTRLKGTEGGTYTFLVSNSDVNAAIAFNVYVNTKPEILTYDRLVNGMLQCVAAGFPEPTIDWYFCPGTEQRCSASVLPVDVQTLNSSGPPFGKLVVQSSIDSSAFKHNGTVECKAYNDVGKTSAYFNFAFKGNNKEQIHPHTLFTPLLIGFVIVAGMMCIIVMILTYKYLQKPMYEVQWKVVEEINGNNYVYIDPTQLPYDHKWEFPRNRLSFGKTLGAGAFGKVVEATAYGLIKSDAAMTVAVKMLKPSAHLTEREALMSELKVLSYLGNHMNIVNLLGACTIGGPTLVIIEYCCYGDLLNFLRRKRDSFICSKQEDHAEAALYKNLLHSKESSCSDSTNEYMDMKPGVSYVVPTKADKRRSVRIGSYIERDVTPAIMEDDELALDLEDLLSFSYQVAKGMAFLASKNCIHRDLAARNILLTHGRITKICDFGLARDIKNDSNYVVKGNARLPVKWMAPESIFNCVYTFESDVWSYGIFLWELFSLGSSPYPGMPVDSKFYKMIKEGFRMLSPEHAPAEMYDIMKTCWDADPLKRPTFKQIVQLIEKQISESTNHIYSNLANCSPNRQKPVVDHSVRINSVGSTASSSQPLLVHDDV
Vascular endothelial growth factor receptor 2 (Homo sapiens), sequence (P35968 whole entry): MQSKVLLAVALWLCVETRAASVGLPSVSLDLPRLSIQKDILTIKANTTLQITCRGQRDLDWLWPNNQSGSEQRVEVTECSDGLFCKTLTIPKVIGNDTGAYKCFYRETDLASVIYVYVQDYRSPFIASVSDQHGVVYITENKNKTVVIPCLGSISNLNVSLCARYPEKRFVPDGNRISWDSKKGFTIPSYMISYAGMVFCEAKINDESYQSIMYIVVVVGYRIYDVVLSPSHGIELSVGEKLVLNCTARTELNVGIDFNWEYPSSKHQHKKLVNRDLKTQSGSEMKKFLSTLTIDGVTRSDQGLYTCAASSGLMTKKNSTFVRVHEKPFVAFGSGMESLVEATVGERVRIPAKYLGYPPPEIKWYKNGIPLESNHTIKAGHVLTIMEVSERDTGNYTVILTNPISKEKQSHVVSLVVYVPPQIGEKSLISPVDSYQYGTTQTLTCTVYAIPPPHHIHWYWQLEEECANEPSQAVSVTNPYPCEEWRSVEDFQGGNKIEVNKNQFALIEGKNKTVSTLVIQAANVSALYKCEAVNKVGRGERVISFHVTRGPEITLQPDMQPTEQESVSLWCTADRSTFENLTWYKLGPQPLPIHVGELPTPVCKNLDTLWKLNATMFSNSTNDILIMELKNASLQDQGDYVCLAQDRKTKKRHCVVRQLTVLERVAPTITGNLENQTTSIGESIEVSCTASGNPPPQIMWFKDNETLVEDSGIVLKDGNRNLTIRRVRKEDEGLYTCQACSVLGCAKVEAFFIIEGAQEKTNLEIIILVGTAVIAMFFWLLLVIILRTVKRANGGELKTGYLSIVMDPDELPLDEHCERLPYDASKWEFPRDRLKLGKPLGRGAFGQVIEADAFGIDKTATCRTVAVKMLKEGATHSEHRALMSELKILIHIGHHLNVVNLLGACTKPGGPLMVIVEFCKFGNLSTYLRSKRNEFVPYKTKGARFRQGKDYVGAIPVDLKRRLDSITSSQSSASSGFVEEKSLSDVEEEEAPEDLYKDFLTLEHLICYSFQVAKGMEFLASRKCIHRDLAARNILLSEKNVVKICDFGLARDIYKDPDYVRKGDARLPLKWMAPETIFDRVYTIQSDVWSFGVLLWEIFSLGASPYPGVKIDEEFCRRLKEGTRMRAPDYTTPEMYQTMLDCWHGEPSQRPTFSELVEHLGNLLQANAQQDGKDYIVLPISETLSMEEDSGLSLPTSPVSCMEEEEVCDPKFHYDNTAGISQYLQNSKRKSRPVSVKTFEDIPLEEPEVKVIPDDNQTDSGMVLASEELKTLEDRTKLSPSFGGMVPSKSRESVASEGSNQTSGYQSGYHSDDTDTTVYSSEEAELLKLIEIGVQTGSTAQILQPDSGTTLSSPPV
Tyrosine-protein kinase JAK1 (Homo sapiens), sequence (P23458 whole entry): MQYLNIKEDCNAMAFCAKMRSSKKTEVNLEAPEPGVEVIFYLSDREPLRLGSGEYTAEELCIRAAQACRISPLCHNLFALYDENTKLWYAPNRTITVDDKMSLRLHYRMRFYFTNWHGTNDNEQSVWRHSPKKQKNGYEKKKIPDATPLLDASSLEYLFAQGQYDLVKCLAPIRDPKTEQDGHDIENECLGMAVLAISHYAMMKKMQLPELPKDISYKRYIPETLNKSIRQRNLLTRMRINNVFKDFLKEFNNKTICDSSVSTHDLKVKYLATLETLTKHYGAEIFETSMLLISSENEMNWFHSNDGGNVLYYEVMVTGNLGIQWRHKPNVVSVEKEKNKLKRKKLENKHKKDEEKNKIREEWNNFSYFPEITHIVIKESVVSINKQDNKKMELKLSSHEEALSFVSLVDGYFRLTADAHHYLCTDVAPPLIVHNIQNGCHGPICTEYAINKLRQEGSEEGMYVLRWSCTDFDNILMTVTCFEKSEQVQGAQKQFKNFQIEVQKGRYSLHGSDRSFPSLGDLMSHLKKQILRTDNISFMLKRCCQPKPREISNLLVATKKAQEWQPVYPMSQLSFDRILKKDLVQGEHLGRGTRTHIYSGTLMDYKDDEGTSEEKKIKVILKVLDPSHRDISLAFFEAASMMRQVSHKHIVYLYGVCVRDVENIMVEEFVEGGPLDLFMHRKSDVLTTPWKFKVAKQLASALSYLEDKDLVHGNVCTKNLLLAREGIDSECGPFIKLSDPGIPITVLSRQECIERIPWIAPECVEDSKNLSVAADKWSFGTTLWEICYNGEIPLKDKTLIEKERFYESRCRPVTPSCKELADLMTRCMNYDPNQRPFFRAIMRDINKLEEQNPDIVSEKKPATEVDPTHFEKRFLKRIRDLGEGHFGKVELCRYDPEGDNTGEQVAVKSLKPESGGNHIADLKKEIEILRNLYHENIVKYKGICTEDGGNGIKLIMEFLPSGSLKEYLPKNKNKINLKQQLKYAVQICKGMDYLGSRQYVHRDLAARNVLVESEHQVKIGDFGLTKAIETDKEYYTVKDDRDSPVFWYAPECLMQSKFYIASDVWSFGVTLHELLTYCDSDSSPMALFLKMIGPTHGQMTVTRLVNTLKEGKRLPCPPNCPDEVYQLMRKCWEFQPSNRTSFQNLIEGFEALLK
Mast/stem cell growth factor receptor Kit (Homo sapiens), P10721 [D816V], sequence (P10721 whole entry D816V): as the sequence (P10721 whole entry T670I) above, with I670T, D816V counted along it
Tyrosine-protein kinase Lck (Homo sapiens), sequence (P06239 2-509 limits assumed): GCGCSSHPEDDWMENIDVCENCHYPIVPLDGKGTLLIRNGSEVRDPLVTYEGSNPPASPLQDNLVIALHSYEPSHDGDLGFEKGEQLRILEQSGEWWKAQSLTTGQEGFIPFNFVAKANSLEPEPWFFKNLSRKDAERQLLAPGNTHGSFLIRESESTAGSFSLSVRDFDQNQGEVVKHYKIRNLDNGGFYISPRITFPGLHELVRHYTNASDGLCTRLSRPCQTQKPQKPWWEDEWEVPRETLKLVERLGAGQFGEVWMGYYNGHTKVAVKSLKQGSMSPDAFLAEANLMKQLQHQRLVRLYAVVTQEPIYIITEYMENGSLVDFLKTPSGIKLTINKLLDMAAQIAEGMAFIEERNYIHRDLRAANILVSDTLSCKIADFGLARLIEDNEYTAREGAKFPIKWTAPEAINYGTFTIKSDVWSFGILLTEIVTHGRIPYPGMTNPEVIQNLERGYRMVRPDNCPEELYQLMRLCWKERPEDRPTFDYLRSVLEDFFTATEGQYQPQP
Mast/stem cell growth factor receptor Kit (Homo sapiens), P10721 [V560G], sequence (P10721 whole entry V560G): as the sequence (P10721 whole entry T670I) above, with V560G, I670T counted along it
Mast/stem cell growth factor receptor Kit (Homo sapiens), sequence (P10721 whole entry): as the sequence (P10721 whole entry T670I) above, with I670T counted along it

| SMILES | inhibition [1] | inhibition [2] | inhibition [3] | inhibition [4] | inhibition [5] | inhibition [6] | inhibition [7] | inhibition [8] | inhibition [9] | inhibition [10] | inhibition [11] | inhibition [12] | inhibition [13] | inhibition [14] | inhibition [15] | inhibition [16] | inhibition [17] | inhibition [18] | inhibition [19] | inhibition [20] |
| --- | --- | --- | --- | --- | --- | --- | --- | --- | --- | --- | --- | --- | --- | --- | --- | --- | --- | --- | --- | --- |
| NS(=O)(=O)c1ccc(N/N=C2\C(=O)Nc3cccc(CCc4ccncc4)c32)cc1 | 2.79% | -0.35% | 1.96% | 0.5% | 1.19% | 0.74% | 5.91% | 19.6% | 46.7% | 27% | 63.7% | 2.92% | 5.18% | 6.45% | 15% | 4.31% | 14.1% | 2.22% | 5.75% | 1.69% |
| COc1ccc(-c2nn3ncccc3c2-c2ccnc(Nc3ccc(F)c(F)c3)n2)cc1 | 3.13% | 3.71% | 14.6% | 0.73% | 1.18% | -1.36% | 0.8% | 6.9% | 20.6% | 7.56% | 28.2% | 6.57% | 5.39% | 3.81% | 11.5% | -0.18% | 4.13% | 7.63% | 39.1% | 4.19% |
| Cc1nnc(-c2cccc(-c3ccc(C(=O)NCC4CC4)cc3)c2)o1 | 2.05% | 2.76% | 9.78% | 1.87% | 2.79% | -1.21% | 0.46% | 6.85% | 9.47% | 7.19% | 9.77% | 1.04% | 7.79% | 5.46% | 5.66% | 0.29% | 2.8% | 2.77% | 2.64% | 4.15% |
| COc1cccc(Nc2nccc(-c3cnn4ncccc34)n2)c1 | 6.45% | -0.13% | 13.2% | 1.95% | 29.2% | 2.03% | 44.2% | 9.69% | 42.1% | 89.5% | 99.3% | -1.05% | 4.28% | 60.9% | 95.3% | 40.2% | 78.3% | 3.11% | 11.2% | 4.15% |
| CC1=C(C(=O)Nc2ccc3[nH]ncc3c2)C(c2ccc(F)cc2)N=C(c2ccc(C(F)(F)F)nc2)N1 (centres undefined) | 2.33% | 1.34% | 1.91% | 1.27% | 2.08% | 0.58% | 1.34% | 5.88% | 9.39% | 4.11% | 5.44% | -0.02% | -2.78% | 1.78% | 1.33% | 1.39% | 3.28% | 3.06% | 2.27% | 1.67% |
| O=C1Nc2ccccc2/C1=C1\CCc2cc(O)ccc21 | 14.6% | 3.42% | 12.7% | 1.74% | 3.79% | -0.09% | 13.3% | 10.5% | 37.8% | 66.3% | 93.7% | 4.08% | 1.34% | 39.3% | 88.1% | 6.44% | 41.6% | 3.68% | 8.53% | 7.84% |
| CCn1c(-c2nonc2N)nc2cncc(C(=O)NCCNC)c21 | 0.3% | 0.48% | 2.04% | 2.49% | 0.73% | -3.8% | -2.17% | 4.45% | 13.5% | 6.23% | 11.8% | 12.8% | 3.67% | 3.08% | 6% | -0.72% | 0.98% | 2.21% | 3.67% | 5.21% |
| Nc1nccc(-c2c(-c3ccc(F)cc3)ncn2C2CCNCC2)n1 | -0.06% and 1.58% | -5.03% and -2.79% | 1.1% and 3.47% | -1.85% and 0.8% | -1.57% and 1.93% | 0.47% and 0.86% | 2.72% and 2.66% | -2.27% and 1.08% | 2.47% and 2.78% | -3.74% and 1.54% | -2.8% and 0.85% | 13% and -2.76% | 1.63% and 3.54% | -2.81% and 0.49% | -3.42% and -0.01% | 1.31% and 1.87% | 3.68% and 1.62% | 1.27% and 4.01% | 14.3% and 17.1% | -2.04% and 0.7% |
| CCN1CCC(C(=O)Nc2n[nH]c3nnc(-c4cccc(F)c4F)cc23)CC1 | 0.88% | 1.68% | -1.21% | -0.5% | -0.03% | 0.12% | 1.09% | 1.67% | 4.26% | 1.8% | 2.87% | -0.19% | -1.53% | 3.1% | -0.26% | 0.02% | 3.46% | -0.07% | 2.23% | -0.09% |
| CNC(=O)c1cncc(/C=C/c2ccccc2C)c1 | 2.59% | 6.31% | 12.7% | 1.48% | 1.45% | -0.66% | 0.49% | 4.29% | 7.71% | 5.02% | 14.5% | 1.55% | 3.24% | 3.26% | 4.48% | 3.49% | 5.75% | 1.99% | 7.19% | 2.41% |
| Nc1ncnc2occ(-c3ccc(NC(=O)Nc4cc(C(F)(F)F)ccc4F)cc3)c12 | 7.9% and 3.04% | -0.01% and -6.67% | 8.18% and -2.37% | 2.05% and -0.57% | 18.8% and 7.54% | -0.84% and 0.28% | 1.36% and 1% | 63.8% and 54% | 71.1% and 78.2% | 90.2% and 85.7% | 102% and 99.8% | 2.13% and -0.16% | 3.55% and 0.01% | 64.5% and 57% | 85.6% and 96% | 70.7% and 81.8% | 78.7% and 97.7% | 10.9% and 3.28% |  | 7.84% and 2.37% |
| CC1(C)CC(n2cnc(-c3ccc(F)cc3)c2-c2ccnc(N)n2)CC(C)(C)N1 | 0.97% | -2.83% | 1.68% | 0.57% | -0.41% | -0.01% | -0.6% | -0.9% | 5.32% | -0.71% | 2.82% | -0.86% | -3.56% | 2.5% | 1.11% | 1.03% | -0.87% | -0.02% | 6.94% | 1.09% |
| c1ccc(-c2n[nH]cc2-c2ccnc(-c3ccc(OCCn4ccnc4)cc3)c2)nc1 | 2.03% | 0.34% | 6.98% | 0.38% | 3.12% | -0.46% | 4.76% | 19.9% | 65.9% | 1.62% | 11.4% | 3.19% | 19.5% | 1.86% | 3.3% | 1.49% | 4.59% | 0.89% | 12.7% | 0.8% |
| CN(C)CCNC(=O)Nc1ccc(N(C)c2ccnc(Nc3ccc(CS(C)(=O)=O)cc3)n2)cc1 | 3.84% | 3.89% | -1.93% | 1.46% | 3.2% | -1.47% | -0.17% | 7.04% | 18.9% | 13.9% | 57.6% | 3.66% | 3.76% | 4.26% | 6.89% | 11.7% | 54.1% | 3.05% | 8.53% | 3.62% |
